Measurements: PMC7819943, “Rice protein-binding microarrays: a tool to detect cis-acting elements near promoter regions in rice”
Whole data set: some 68,000 sequences, median “fluorescence intensity (a.u.)” near 9,100, cut for the highest 2% near 16,000. The entries come from a sample that favours the highest values as a whole.

target: OsWRKY34 (Oryza sativa, UniProt Q0JBA9 1-250); assay: protein-binding microarray (RPBM); PBS, 2% BSA, 51.3 ng/ul salmon testes DNA, 50 uM zinc acetate, 200 nM TF, 25 C, 1 h; high values mean tight binding; settings: protein: recombinant; tags: N-terminal polyhistidine and DsRed monomer fusion (pET32a); label: CyDye5-dUTP incorporated in the synthesized complementary strand; 3' TTTTT single-stranded linker to array surface; dsDNA, one strand shown
Sequence (Q0JBA9 entry or part of it): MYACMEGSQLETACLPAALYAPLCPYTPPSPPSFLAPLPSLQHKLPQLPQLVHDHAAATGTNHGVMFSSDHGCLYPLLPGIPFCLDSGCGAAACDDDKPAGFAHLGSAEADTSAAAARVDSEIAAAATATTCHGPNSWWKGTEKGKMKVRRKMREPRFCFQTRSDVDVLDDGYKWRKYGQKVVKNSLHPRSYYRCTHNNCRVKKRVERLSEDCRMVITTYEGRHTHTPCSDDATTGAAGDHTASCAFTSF
Procedure, shortened: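 Ni–NTA purification followed expression in E. coli BL21-CodonPlus of transcription factors fused N-terminally to a polyhistidine tag and DsRed. At 200 nM in PBS with 2% BSA, salmon testes DNA and 50 µM zinc acetate, the protein was incubated for 1 h at 25 °C with a custom Agilent array that had been primer-extended with Cy5-dUTP and blocked with 2% BSA. After washing, the array was read on an Axon 4000B scanner. The binding signal is per-feature fluorescence intensity in arbitrary units.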

Row | Sequence | binding signal
1 | TATCCACATACCACCTCTCCATTGGACCACAGTTTCTCTCCGGAGTCACCTAGTGCAG | 8340 fluorescence intensity (a.u.)
2 | GCTCAGCCGCCGTCGCCAGTCCAACCTCCGCCACCGCGGCCGGAGTCACCTAGTGCAG | 8640 fluorescence intensity (a.u.)
3 | CTACTCCCTCCATTTCGAAATGTTTGACACCGTTGACTTTCGGAGTCACCTAGTGCAG | 13900 fluorescence intensity (a.u.)
4 | ACCGTCCTCCTCGTCACCCACCAGCTCGACTTCCTCCGCACGGAGTCACCTAGTGCAG | 8200 fluorescence intensity (a.u.)
5 | TTGACACCGTTGACTTTTTAGCACATGTTTGACCGTTCGTCGGAGTCACCTAGTGCAG | 35800 fluorescence intensity (a.u.)
6 | GACCTGAAGTTCTCGTTGTGTTGGCCTGCGTTTTTATCTGCGGAGTCACCTAGTGCAG | 16800 fluorescence intensity (a.u.)
7 | ACCTCGGTAATAAAAGATGATCTAACGTAAAATTTATTATCGGAGTCACCTAGTGCAG | 23300 fluorescence intensity (a.u.)
8 | CGTCTCGTGTCTTCTCGTCTCGACCCATCCATCCATCCCACGGAGTCACCTAGTGCAG | 8570 fluorescence intensity (a.u.)
9 | CTCCTACTGCCTACCGCCGACGCAGAACTCCGTGGGTTACCGGAGTCACCTAGTGCAG | 8210 fluorescence intensity (a.u.)
10 | TGTTCTACTTGGCTGTCTCATACTTTTTTTATTTCTCTCTCGGAGTCACCTAGTGCAG | 11200 fluorescence intensity (a.u.)
11 | GAGGAAATGCCTGGGAGGAGGAGGAGGGACTCGGGGCGGGCGGAGTCACCTAGTGCAG | 13300 fluorescence intensity (a.u.)
12 | CATTCCGGTTGGTGTTTTTCGCTTGATTTGTACTACTATTCGGAGTCACCTAGTGCAG | 18500 fluorescence intensity (a.u.)
13 | AAAGCCGTCGTATTGTCATCCGCCGCTCGCTGACTCATTCCGGAGTCACCTAGTGCAG | 8310 fluorescence intensity (a.u.)
14 | CTTACTACCTCCGTATTTTAGTGTATGATGCCGTTGACTTCGGAGTCACCTAGTGCAG | 14500 fluorescence intensity (a.u.)
15 | GCACATGTTTGACCATTCATCTTATAAGAAAAAACTTTTGCGGAGTCACCTAGTGCAG | 8090 fluorescence intensity (a.u.)
16 | TTCGAAATGTTTGACGCCGTTGACTTTTTAGCATATGTTTCGGAGTCACCTAGTGCAG | 13200 fluorescence intensity (a.u.)
17 | CTTTCCATGGTTTTTGCTCCCGCAGCCCGGGCCACTGCCCCGGAGTCACCTAGTGCAG | 11600 fluorescence intensity (a.u.)
18 | TAAGACGTTTTGACTTTGGTCAAACTGTTTGGTCAAAGTCCGGAGTCACCTAGTGCAG | 10600 fluorescence intensity (a.u.)
19 | CACTACCTCAGTATTCTCTACTACTACTCTTTTCTCAGAGCGGAGTCACCTAGTGCAG | 8470 fluorescence intensity (a.u.)
20 | GGAGGTGGTGGCGCTGCCTCGGGGCCCCTCGCCTGGGAGGCGGAGTCACCTAGTGCAG | 9800 fluorescence intensity (a.u.)
21 | TGGTTCGCTCGGTGGGTGGTGGTGGTTCTGTGAGCCCGCGCGGAGTCACCTAGTGCAG | 18400 fluorescence intensity (a.u.)
22 | GGCCATCATCATTTGTTCCTCATCTTACTCTAGCTTCTCCCGGAGTCACCTAGTGCAG | 9470 fluorescence intensity (a.u.)
23 | TCTCCTATCCAGTTGGATTCCCAAAATTTCGCCTTTCGTCCGGAGTCACCTAGTGCAG | 8070 fluorescence intensity (a.u.)

Row | Sequence | binding signal
24 | GGCAACCACGTAATTCCCTCCCTTTTCAGTTACTCATCAACGGAGTCACCTAGTGCAG | 9620 fluorescence intensity (a.u.)
25 | AGATTCGTGTAGACCCATTGTCTGGCAGCGGCGATCGTCCCGGAGTCACCTAGTGCAG | 8040 fluorescence intensity (a.u.)
26 | CACTAAGTCCGTTCCCATGCCCATTTCTCCCTGCATATTACGGAGTCACCTAGTGCAG | 9680 fluorescence intensity (a.u.)
27 | CACGAAGCCAGTCTAACCGCCATGTGTGGGCTTGTTTGACCGGAGTCACCTAGTGCAG | 8700 fluorescence intensity (a.u.)
28 | ACTGAGTATTATTATATCCTAACTAAGTTATCGTACATTCCGGAGTCACCTAGTGCAG | 8060 fluorescence intensity (a.u.)
29 | TGGTGGTGGTTGTGGTTGGGTTGGTGTCTGTCTTTTGTACCGGAGTCACCTAGTGCAG | 16300 fluorescence intensity (a.u.)
30 | GGGGTGTGTGTGCTCGGCTACTCCGGTGGGTCGGGTCTGGCGGAGTCACCTAGTGCAG | 12700 fluorescence intensity (a.u.)
31 | TGCAGTGGCTCCGTCGCTCAGTGAACATCCAGTCCCATTTCGGAGTCACCTAGTGCAG | 9900 fluorescence intensity (a.u.)
32 | GGCGGTATCGACGAAGAATCTCGGGGCGGTGGGGAGGTTTCGGAGTCACCTAGTGCAG | 17700 fluorescence intensity (a.u.)
33 | GATGGTGTGTGTGTGTGGCTGTGTGCACCTAAGAATTTCTCGGAGTCACCTAGTGCAG | 10400 fluorescence intensity (a.u.)
34 | AGGTAGTCAAGGTGGACTTATTCCTTTTGTTTCTTCCATTCGGAGTCACCTAGTGCAG | 8900 fluorescence intensity (a.u.)
35 | AGAGATGCGTGTGTAGGCGGCGGGGAGGGGAGGGCTGTGACGGAGTCACCTAGTGCAG | 17700 fluorescence intensity (a.u.)
36 | TAATGTCCCTATTTTGTTATAGTGTTCCTCCAATAATCTGCGGAGTCACCTAGTGCAG | 8290 fluorescence intensity (a.u.)
37 | GACACTAGGACAGTACGTAGCTACCTCTCCACTGCTCTGCCGGAGTCACCTAGTGCAG | 8730 fluorescence intensity (a.u.)
38 | TGACTTTTTAGCACATGTTTGACTGTTCGTCTTATTCAAACGGAGTCACCTAGTGCAG | 10200 fluorescence intensity (a.u.)
39 | AGGAGGTGGTGGGTGGTGGTGGCTGCGGCTTGGCGCGATGCGGAGTCACCTAGTGCAG | 9400 fluorescence intensity (a.u.)
40 | CTCGTTTACCTTACTCTCGCTTAGTTCGTTGAGGCATTTCCGGAGTCACCTAGTGCAG | 14900 fluorescence intensity (a.u.)
41 | TCAAAATGTTCGACACCGTTGACTTTTTAACACATGTTTGCGGAGTCACCTAGTGCAG | 14400 fluorescence intensity (a.u.)
42 | TAAACTCGTCTTATCCGCATGATTGTTGACTATAGTATGTCGGAGTCACCTAGTGCAG | 9300 fluorescence intensity (a.u.)
43 | TTCCACACAATGTGCTAAAAGTTTGACTTTTACACGTCCACGGAGTCACCTAGTGCAG | 14500 fluorescence intensity (a.u.)
44 | AGGGGCGGAACTGGGTAGGCAGGGTGGGTTATATTTGAGCCGGAGTCACCTAGTGCAG | 10500 fluorescence intensity (a.u.)
45 | CTGGACGCGGTCCTGCACGACACATGCATCATCTCCTCAACGGAGTCACCTAGTGCAG | 8570 fluorescence intensity (a.u.)
